# PubChem BioAssay AID651567 (National Center for Advancing Translational Sciences (NCATS), 2012)
# The whole screen tested about 1,200 compounds, of which about 10 (0.8%) were called active. About 4% were inconclusive and are not listed. The sample as a whole holds a higher share of actives than the screen did. Values without a mark were called inactive. Calls follow the shape of the dose curve; as a rule, active = well fitted inhibition curve with a large enough effect; inconclusive = small, poorly fitted or top-dose-only effect; inactive = no such curve, though single readings can be large or run the other way.
# Assay: qHTS Assay to Find Inhibitors of Chronic Active B-Cell Receptor Signaling: Hit Validation in OCI-Ly3 Assay
# Details: OCI-Ly3 IkB-luciferase reporter, Chroma-Glo luminescence, 4 h; series mostly up to 46.1 µM; activity change, negative = inhibition: at the top concentration
# From the text: Diffuse large B-cell lymphoma (DLBCL) is the most common category of non-Hodgkin lymphoma, with ~20,000 new cases per year in the United States. DLBCL should be regarded as a collection of different neoplasms. Microarray gene expression analysis has defined two principal types of DLBCL, named for their similarity to normal B cell stages or activation states: a germinal center B-cell (GCB) type, and an activated B-cell (ABC) type. In ABC-DLBCL, a constitutive high-level activity of the NF-kappaB family of transcription factors has been observed (1) and NF-kappaB target genes are more highly expressed in ABC primary tumors than in GCB tumors. Functional studies have shown a constitutive high-level activity of the IkappaB (inhibitor of kappa-B) kinase (IKK) complex. […] Further analysis of DLBCL primary tumors for NF-kappaB target gene expression imply that although CARD11 is required for constitutive IKK activity in all ABC-DLBCL lines, mutations in CARD11 may be the root cause of IKK activation only in lines or tumors with such mutations. In other words, CARD11 mutations may explain NF-kappaB activation in only 10% of ABC-DLBCL cases. […] This process has been termed 'chronic active BCR signaling' (CABS). The goal of this screen is to find small-molecule inhibitors of the CABS pathway found in ABC-DLBCL lines using a cell-based assay that measures IkappaBalpa stability, which has already been extensively validated in the OCI-Ly3 line (PubChem AID:445; REF: 4). […] Hits from the primary screen were tested in this selectivity secondary assay. NIH Molecular Libraries Probe Production Network [MLPCN] NIH Chemical Genomics Center [NCGC] MLPCN Grant: R03 DA031086 PI Name: Dr. R. Eric Davis
# Cells were seeded in 1536-well plates at 5000 cells/3ul in IMDM medium containing 0.5% FBS, w/o phenol red, L-glutamine, 25 mM HEPES, 3 mg/ml sodium bicarbonate. After centrifugation for 1 min. at 1000 rpm, 23 nl of compounds or DMSO were delivered to each well using a pin tool. Then 1ul 80ng/ml doxycycline was dispensed into white solid 1536-well plates and the plates were incubated at 37C/5% C02 in a cell incubator for 4 hrs. Then 4 ul Chroma-Glo luminescent substrate mix (Promega) was added to each well. The plate was incubated at R.T. for 10-15 min. The plates were measured on a ViewLux plate reader for green luminescence (540/20 nm filter) and red luminescence (618/8 nm filter). The green and red luminescent signals were corrected for red and green luminescence filter overlap using previously determined filter calibration constants (determined using the procedure outlined in the Promega Technical Manual). The %Activity was determined from the ratio of corrected green/red luminescent values. Green luminescent and ratio %Activity was determined by normalizing to the difference in signal between basal cells (0% Activity) and cells incubated with 10 uM of the proteasome inhibitor MG-132 (100% Activity). Red luminescent %Activity was normalized to the difference between red luminesence in basal cells (0%Activity) and zero luminescence (-100% Activity). Concentration-response curves were fitted to the signals arising from the green luminescence (I-kappa-B-alpha-luciferase fusion; IkB-luc) and the red luminescence (unfused luciferase; luc) as well as the calculated ratio. The concentration-effect curves were then classified based on curve quality (r2), response magnitude and degree of measured activity. Compounds were then categorized based on their concentration-response curves for all three datasets (Ikb-luc, luc and ratio).
# % is scaled to controls: 0 for no effect and ±100 for the full control effect; potency is read from the fitted curve at half-maximal effect.
Compound,"activity change, negative = inhibition [%]",Potency
COc1ccc(/C=C/C(=O)c2cc(F)ccc2OC(=O)c2ccc(OC)c(OC)c2)cc1OC,-5.26,–
Clc1cncc(Cl)c1N/N=C/c1ccncc1,-4.45,–
CCOc1cc(/C=C2\CN(C)C/C(=C\c3ccc(O)c(OCC)c3)C2=O)ccc1O,-16.9,–
Cc1cccc(OCCN2C(=O)C(=O)c3cc(C)ccc32)c1,-1.66,–
Cc1ccc(Nc2nc(-c3c(C)nc4ccccn34)cs2)cc1,-3.78,–
Cc1ccc(N=Nc2c(C)[nH]n(C(N)=S)c2=O)cc1,0.657,–
Cc1ccc(Nc2nc(-c3c(C)nc4ncccn34)cs2)cc1,-13,–
O=C(/C=C/c1ccc(O)cc1)c1ccc(O)cc1O,–,16.4 µM (active)
CCCc1oc2ccc(NS(=O)(=O)c3ccc(OC)cc3)cc2c1C(=O)OCC,-4.35,–
Cc1cccc(NC(=O)c2ccc(C(=O)Nc3cccc(C)c3)nc2)c1,-0.935,–
COc1ccc(C(=O)c2ccc(N(C)C)cc2)c2ccccc12,-4.15,–
COc1cc(/C=C/c2ccc3cccc(O)c3n2)c(Br)cc1O,31,–
O=C(O)c1ccc(CSc2nnc(-c3ccco3)o2)cc1,-0.305,–
O=C1OCC2=C1C(c1ccc(F)cc1)c1cc3c(cc1N2)OCO3 (stereo not given),-4.57,–
CCOc1cc(C(=O)N/N=C/C(Br)=C/c2ccccc2)cc(OCC)c1OCC,-11.1,–
CCOc1c(OC)cccc1C1CC(=O)Nc2cc(OC)c(OC)cc21 (stereo not given),-0.312,–
COc1ccc(C(C)=O)cc1COC(=O)c1ccc(N)c([N+](=O)[O-])c1,-0.216,–
Cc1nn(-c2ccccc2)c(C)c1/C=N/NC(=O)c1cc(-c2cccs2)[nH]n1,–,18.4 µM (active)
COc1ccc(C2=Nn3c(nnc3-c3ccccc3OC)SC2)cc1OC,-2.26,–
CCN1C(=O)c2cccc3c(NC(=O)c4ccc(OC)c(OC)c4)ccc1c23,-6.01,–
CC(=O)N1c2ccc(C)cc2C(c2ccccc2)CC1C (stereo not given),-2.03,–
CCCNS(=O)(=O)c1cccc(C(=O)OCc2cc(=O)oc3cc(OC)ccc23)c1,-16.4,–

Compound,"activity change, negative = inhibition [%]",Potency
S=c1nc2ccccc2c2nc(-c3ccccc3Br)[nH]n12,83.2,–
COc1cc2c(cc1OC)-c1cc(NC3CCCCC3)nc(=O)n1CC2,-0.939,–
S=c1nc2ccccc2c2nc(-c3ccccc3)[nH]n12,18.3,–
COc1ccc(/C=N/Nc2nccnc2Cl)c(OC)c1,-14.9,–
O=C(N/N=C/c1cccs1)c1cc(-c2ccncc2)nc2ccccc12,-3.1,–
COc1ccc(-c2cc(C(F)(F)F)n3nc(C(=O)NCCCn4ccnc4)cc3n2)cc1,-0.239,–
CCOc1cc(/C=C(/C#N)C(=O)Nc2ccc(O)cc2)cc(Br)c1O,-11.9,–
C[C@]12C=CC(=O)C=C1CC[C@@H]1[C@@H]2[C@@H](O)C[C@@]2(C)[C@H]1CC[C@]2(O)C(=O)COC(=O)CCC(=O)O,-1.59,–
COc1cc2c(c(OC)c1OC)-c1ccc(OC)c(=O)cc1[C@@H](N(C)CC#CCO)CC2,-1.53,–
COc1cc2c(cc1OC)C(c1cc3cc(OC)c(OC)cc3[nH]c1=O)N(C(=O)C1CC1)CC2 (stereo not given),-0.249,–
Nc1ccc(C(=O)n2c3ccccc3c3ccccc32)cc1,-4.18,–
CCCCC[C@H](O)/C=C/[C@@H]1[C@@H](C/C=C\CCCC(=O)O)[C@H]2CO[C@@H]1C2,-0.516,–
Oc1cccc(/C=N/Nc2ccc(Cl)nn2)c1O,–,20.6 µM (active)
CC(C)N1C(=O)/C(=C\c2nc3ccccc3c(=O)[nH]2)c2ccccc21,-26.8,–
CCCCC[C@H](O)/C=C/[C@@H]1[C@@H](CCCCCCC(=O)O)[C@@H](O)C[C@H]1O,-1.13,–
Cc1cc(Cl)n2c(nc3cc(F)c(F)cc32)c1C#N,0.844,–
CNc1nc(-c2ccc(OC)cc2)c(-c2ccc(OC)cc2)s1,-0.769,–
COc1cc(/C=C/c2ccc3cccc(O)c3n2)cc(OC)c1OC,122,–
COc1cc(C(=O)N2CCN(c3cc(Cl)ccc3Cl)CC2)cc(OC)c1OC,-4.65,–
CC[C@]12c3[nH]c4cc(CCC(=O)N(C)C)ccc4c3CCN1C(=O)[C@@H](CC(=O)NC(C)(C)C)C[C@@H]2C(=O)N1CCN(C(=O)c2ccco2)CC1,-2.11,–
CC1C(=O)N2CCCc3cc(NC(=O)c4ccccc4Br)cc1c32 (stereo not given),-10.2,–
CCOCCOC(=O)c1[nH]c2c(c1C)C(=O)CC(c1ccccc1)C2 (stereo not given),-0.56,–

Compound,"activity change, negative = inhibition [%]",Potency
Cc1[nH]n(C(N)=S)c(=O)c1N=Nc1cccc(Cl)c1,–,20.6 µM (active)
Cc1cc2nc(/C=C/c3cccnc3)[nH]c2cc1C,-2.38,–
CCOc1ccc(N(CC(=O)Nc2ccccc2OC)S(=O)(=O)c2ccccc2)cc1,-3.72,–
COc1ccc(C(=O)/C=C/c2ccc(O)cc2)c2c1CC(O)C(C)(C)O2 (stereo not given),-0.966,–
COc1ccc(CCNc2oc(-c3ccc(OC)c(OC)c3)nc2P(=O)(OC)OC)cc1OC,0.113,–
Cc1ccc(NS(=O)(=O)c2cc(-c3n[nH]c(=O)c4ccccc34)ccc2C)cc1,-3.87,–
CSc1nc(SCC(=O)NCc2ccco2)c2c3c(sc2n1)COC(C)(C)C3,-2.6,–
Cc1nnc(C)n1/N=C/c1cc2ccccc2nc1Cl,-2.19,–
COc1cc(Cc2nccc3cc(OC)c(OC)cc23)c(NC(C)=O)cc1OC,-0.252,–
CN(C)c1ccc(-c2nn3c(-c4ccccc4Cl)nnc3s2)cc1,-2.19,–
Cc1ccc(NC(=O)c2ccco2)c([N+](=O)[O-])c1,0.0255,–
O=C(COc1ccc(C(=O)c2ccc(F)cc2)cc1)NCc1ccc(F)cc1,-2.37,–
Cc1cc(=O)c(C(=O)Nc2cccc(N3CCCC3=O)c2)nn1-c1ccccc1Cl,-0.879,–
C/C(Cl)=C\Cn1c(O)c(N=NC(N)=S)c2cc(Br)ccc21,64.8,–
COc1ccc2[nH]c3c(c2c1)CCN1C(=O)C(CC(=O)NCC24CC5CC(CC(C5)C2)C4)C[C@H](C(=O)N2CCCCC2)[C@@]31C (stereo not given in full),-2.31,–
CCOC(=O)c1c(C)oc2c1cc(NS(=O)(=O)c1ccc(C(=O)O)cc1)c1ccccc12,-5.36,–
COc1cccc(CSc2nc3ccccc3cc2C=O)c1,-1.56,–
CCOc1ccc(C(=O)c2cc([N+](=O)[O-])ccc2N2CCOCC2)cc1,-3.09,–
COc1ccc(-c2c(C)nn3c(N)c(C#N)cnc23)cc1OC,0.123,–
COc1ccc(Nc2nc(N)nc(CCl)n2)cc1,0.223,–
Cc1ccc(/C=C/C(=O)c2nc3ccccc3[nH]2)cc1,-4.37,–
